For 14 compounds, Potency results are on record in PubChem BioAssay (Tox21).

Inconclusive results are not listed. Entries that show only a call come without a potency. The source made the active and inactive calls. The call rests on the fitted dose curve; in most records, active means well fitted inhibition curve with a large enough effect in the repeat runs; inconclusive means weak or mixed curves, or effect the other way; inactive means no such curve, though single readings can be large or run the other way.

Androgen receptor (Homo sapiens), sequence (P10275 whole entry, looked up): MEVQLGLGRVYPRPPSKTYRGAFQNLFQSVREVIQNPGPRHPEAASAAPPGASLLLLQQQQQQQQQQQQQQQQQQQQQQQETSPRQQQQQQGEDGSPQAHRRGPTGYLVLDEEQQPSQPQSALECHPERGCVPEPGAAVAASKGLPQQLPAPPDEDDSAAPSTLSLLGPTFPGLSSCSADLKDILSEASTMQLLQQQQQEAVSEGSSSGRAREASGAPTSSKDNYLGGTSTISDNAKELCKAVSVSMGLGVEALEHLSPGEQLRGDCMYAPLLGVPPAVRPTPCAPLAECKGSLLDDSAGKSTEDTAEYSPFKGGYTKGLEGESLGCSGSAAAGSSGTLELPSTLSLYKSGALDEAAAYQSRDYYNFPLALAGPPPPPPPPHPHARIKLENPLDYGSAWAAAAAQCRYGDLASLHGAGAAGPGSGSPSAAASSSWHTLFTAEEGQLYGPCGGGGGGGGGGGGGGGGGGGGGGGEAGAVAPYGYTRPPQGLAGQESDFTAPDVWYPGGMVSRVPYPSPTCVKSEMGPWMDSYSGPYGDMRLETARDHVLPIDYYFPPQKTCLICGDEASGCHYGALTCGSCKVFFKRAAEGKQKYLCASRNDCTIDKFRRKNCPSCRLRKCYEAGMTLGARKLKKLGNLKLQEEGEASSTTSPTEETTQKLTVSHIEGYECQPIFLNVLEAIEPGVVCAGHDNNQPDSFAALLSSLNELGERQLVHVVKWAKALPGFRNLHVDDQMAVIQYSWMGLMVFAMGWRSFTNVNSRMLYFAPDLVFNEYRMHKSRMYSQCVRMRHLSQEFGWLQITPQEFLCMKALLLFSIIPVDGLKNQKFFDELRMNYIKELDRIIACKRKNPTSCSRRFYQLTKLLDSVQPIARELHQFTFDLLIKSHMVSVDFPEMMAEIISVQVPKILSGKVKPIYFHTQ

The experiment concerns the target Androgen receptor (Homo sapiens) (UniProt P10275). Briefly: qHTS assay to identify small molecule antagonists of the androgen receptor (AR) signaling pathway using the MDA cell line (AID 743042; further: nearly all actives have a fitted effect of over 55% in size). Particulars: MDA-kb2 AR-luc, MMTV luciferase, R1881 antagonist, 16 h; series mostly up to 70.3 µM. The source says:
U.S. Tox21 Program National Center for Advancing Translational Sciences [NCATS] NIH Chemical Genomics Center [NCGC] U.S. Environmental Protection Agency [EPA] National Institutes of Environmental Health Sciences [NIEHS] National Toxicology Program [NTP] U.S. Food and Drug Administration [FDA] Tox21 Assay Overview: Androgen receptor (AR), a nuclear hormone receptor, plays a critical role in AR-dependent prostate cancer and other androgen related diseases. Endocrine disrupting chemicals (EDCs) and their interactions with steroid hormone receptors like AR may cause disruption of normal endocrine function as well as interfere with metabolic homeostasis, reproduction, developmental and behavioral functions. To identify the compounds that inhibit AR signaling, MDA-kb2 AR-luc cell line (from ATCC, deposited by Wilson et al.) was used to screen the Tox21 10K compound library. MDA-kb2 AR-luc cell line is human breast carcinoma cell line that was stably transfected with a luciferase reporter gene under control of the MMTV promoter containing response elements for both androgen receptor (AR) and glucocorticoid receptor (GR).
Tox21 Assay Protocol Summary: MDA-kb2 cells were dispensed at 3,000 cells/4 uL/well of culture medium into white wall/solid-bottom 1536-well plates using a Multidrop Combi (ThermoFisher Scientific, Waltham, MA) dispenser. After the assay plates were incubated at a 37C and 0% CO2 for 5 hr, 23 nL of compounds dissolved in DMSO, positive controls or DMSO only was transferred to the assay plate by a Pintool station (Kalypsys, San Diego, CA), followed by addition of 1 uL of agonist (R1881) in culture medium using a Bioraptr Flying Reagent Dispenser (FRD) workstation (Beckman Coulter, Indianapolis, IN, USA). The plates were incubated at a 37C and 0% CO2 for 16 h. After 15.5 h incubation, 1uL of CellTiter-Fluor reagent (Promega, Madison, WI) was added using a Bioraptr FRD to each plate for measuring cytotoxicity. The fluorescence intensity was quantified on a ViewLux plate reader (PerkinElmer, Shelton, CT) following 30 min incubation at 37C and 0% CO2. For measuring luciferase reporter gene activity, 4 uL of ONE-Glo reagent (Promega) was added to each plate using a Bioraptr FRD and luminescence was quantified on a ViewLux (PerkinElmer) plate reader after 30 min incubation at room temperature.
A general note: Quantitative high-throughput screening tests each substance at several concentrations.
`Cc1ccc(C(C)C)cc1`: the Potency result was “inactive”.
On to `CCCN(CCC)C(=O)SCC`, for which the Potency entry is “inactive”.
Next, `O=[N+]([O-])c1ccccc1C(F)(F)F`: “inactive”.
The value for `CCCCC(CC)COC(=O)c1ccc(C(=O)OCC(CC)CCCC)cc1` (centres undefined) was “inactive”.
The value for `CC(C)(CO)CO` was “inactive”; that for `Nc1nc(N)c2nc(-c3ccccc3)c(N)nc2n1` was “inactive”.
In the case of `Cc1ccccc1Cl`, the Potency entry is “inactive”.
Next, `CC(C=O)Cc1ccc(C(C)(C)C)cc1` (centres undefined): “inactive”; `Cc1nnc(NS(=O)(=O)c2ccc(N)cc2)s1`: “inactive”.
Next, `CO[Si](CCCNCCN)(OC)OC`: “inactive”.
With `CCCOCC(C)O` (centres undefined), the Potency result is “inactive”.
As for `OCC(O)CS` (centres undefined), the Potency entry is “inactive”.
Turning to `CCc1cccc(CC)c1N`, the Potency result is “inactive”.
Next, `O=[N+]([O-])c1cc(C(F)(F)F)ccc1Cl`: “inactive”.
